Records with an inconclusive call do not appear. Activity calls are given as the source filed them. Calls follow the shape of the dose curve; as a rule, active = well fitted cell-killing curve with a large enough effect; inconclusive = small, poorly fitted or top-dose-only effect, or effect the other way; inactive = no such curve, though single readings can be large or run the other way. Non-standard residues stand in square brackets, D forms with d. Residues, ends and D or L forms follow the SMILES beside them. *: point of attachment. Sta = CC(C)C[C@H](N)[C@@H](O)CC(=O)O; Isovaleryl = CC(C)CC(=O)*
Experiments:
[1] = Quantitative High-Throughput drug screen in 47 multiple myeloma cell lines against the NCATS MIPE library collection: OCIMY1_PLB cell viability assay (AID 1918979); also: nearly all actives have a fitted effect of over 35% in size; as to viability: series mostly up to about 46 µM
Summary of the method: (§1)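 Viability after 48 h drug exposure was measured as ATP-dependent luminescence. Cells, 500 per well, sat at 37 °C under 5% CO2; DMSO wells set 100%, media-only wells 0%.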

[2] = Quantitative High-Throughput drug screen in 47 multiple myeloma cell lines against the NCATS MIPE library collection: MM1R_ATCC cell viability assay (AID 1918981); also: nearly all actives have a fitted effect of over 35% in size
Summary of the method: as §1

[3] = Quantitative High-Throughput drug screen in 47 multiple myeloma cell lines against the NCATS MIPE library collection: LP1_DSMZ cell viability assay (AID 1918982); also: nearly all actives have a fitted effect of over 35% in size
Summary of the method: as §1

[4] = Quantitative High-Throughput drug screen in 47 multiple myeloma cell lines against the NCATS MIPE library collection: KMS28PE_JCRB cell viability assay (AID 1918983); also: nearly all actives have a fitted effect of over 35% in size
Summary of the method: as §1

[5] = Quantitative High-Throughput drug screen in 47 multiple myeloma cell lines against the NCATS MIPE library collection: KMS34_JCRB cell viability assay (AID 1918985); also: nearly all actives have a fitted effect of over 40% in size
Summary of the method: as §1

[6] = Quantitative High-Throughput drug screen in 47 multiple myeloma cell lines against the NCATS MIPE library collection: L363_DSMZ cell viability assay (AID 1918984); also: nearly all actives have a fitted effect of over 40% in size
Summary of the method: as §1

[7] = Quantitative High-Throughput drug screen in 47 multiple myeloma cell lines against the NCATS MIPE library collection: OCIMY7_PLB cell viability assay (AID 1918987); also: nearly all actives have a fitted effect of over 65% in size
Summary of the method: as §1

[8] = Quantitative High-Throughput drug screen in 47 multiple myeloma cell lines against the NCATS MIPE library collection: MM1S_ATCC cell viability assay (AID 1918980); also: nearly all actives have a fitted effect of over 45% in size
Summary of the method: as §1

[9] = Quantitative High-Throughput drug screen in 47 multiple myeloma cell lines against the NCATS MIPE library collection: OCIMY5_PLB cell viability assay (AID 1918988); also: nearly all actives have a fitted effect of over 65% in size
Summary of the method: as §1

Measured: Potency
Potency is read from the fitted curve at half-maximal effect.

C=C(c1ccc(C(=O)O)cc1)c1cc2c(cc1C)C(C)(C)CCC2(C)C
inactive: [1] | [2] | [3] | [4] | [5]

CC(C)CC(=O)N[C@H](C(=O)N[C@H](C(=O)N[C@@H](CC(C)C)[C@@H](O)CC(=O)N[C@@H](C)C(=O)N[C@@H](CC(C)C)[C@@H](O)CC(=O)O)C(C)C)C(C)C (Isovaleryl-VV[Sta]A[Sta]-OH)
not listed: [5] | [8] | [9]
inactive: all other assays above

CCCCN(CCCC)CCC(O)c1cc2c(Cl)cc(Cl)cc2c2cc(C(F)(F)F)ccc12 (stereo not given)
inactive: [1] | [8] | [6]
active: [4] 23.5 µM | [9] 11.8 µM

Cc1ccc(NC(=O)c2ccc(CN3CCN(C)CC3)cc2)cc1Nc1nccc(-c2cccnc2)n1
inactive: [1] | [2] | [4]

C=CCc1cc(OC)c(O)c(C(=O)NCCO)c1
not listed: [6] | [7]
inactive: all other assays above

CN(C)[C@@H](CCOc1cccc2ccccc12)c1ccccc1
active: [8] 23.5 µM | [4] 20.9 µM | [5] 20.9 µM | [9] 20.9 µM
inactive: [1]

Cc1ccc(C(=O)c2cc(O)c(O)c([N+](=O)[O-])c2)cc1
active: [8] 20.9 µM | [6] 16.6 µM
inactive: [1] | [3] | [4] | [5]

CC1(C)C(=O)N(CCN2CCC(C(=O)c3ccc(F)cc3)CC2)c2ccccc21
active: [1] 7.43 µM | [8] 20.9 µM | [2] 16.6 µM | [6] 13.2 µM | [9] 5.26 µM
inactive: [4]

Nc1cc(C(Cl)=C(Cl)Cl)c(S(N)(=O)=O)cc1S(N)(=O)=O
active: [8] 0.059 µM | [7] 11.8 µM
not listed: [6] | [9]
inactive: all other assays above

N[C@@H](Cc1cc(I)c(Oc2cc(I)c(O)c(I)c2)c(I)c1)C(=O)O
not listed: [3] | [5] | [9]
inactive: all other assays above

CCCCCCCCCCCCCCCCCCCCCCO
not listed: [3] | [7] | [8]
inactive: all other assays above

Cc1cc(=O)oc2cc(O)ccc12
active: [2] 6.62 µM
inactive: [1] | [3] | [4] | [6] | [9]

CC(=O)O[C@H]1C(=O)[C@@]2(C)C([C@H](OC(=O)c3ccccc3)[C@]3(O)C[C@H](OC(=O)[C@H](O)[C@@H](NC(=O)c4ccccc4)c4ccccc4)C(C)=C1C3(C)C)[C@]1(OC(C)=O)CO[C@@H]1C[C@@H]2O (stereo not given in full)
active: [1] 0.0187 µM
inactive: [8] | [2] | [3] | [4] | [9]

O=c1ccc2ccc(O)c(O)c2o1
inactive: [1] | [4]
active: [8] 4.18 µM | [7] 8.33 µM

CN(C)C(=O)COC(=O)Cc1ccc(OC(=O)c2ccc(N=C(N)N)cc2)cc1
inactive: [1] | [3] | [4]
active: [8] 11.8 µM | [6] 5.26 µM

O=C1c2ccccc2-c2n[nH]c3cccc1c23
inactive: [1] | [3] | [4]
active: [8] 14.8 µM

CC(=O)N1CCN(c2ccc(OC[C@H]3CO[C@](Cn4ccnc4)(c4ccc(Cl)cc4Cl)O3)cc2)CC1
active: [2] 11.8 µM | [4] 6.62 µM | [5] 13.2 µM | [9] 18.7 µM
inactive: [6]

CN1CCC(=C2c3ccccc3CCc3sccc32)CC1
inactive: [2] | [3] | [4] | [5] | [9]

Clc1ccc(C(Cn2ccnc2)OCc2ccc(Sc3ccccc3)cc2)c(Cl)c1 (stereo not given)
active: [8] 18.7 µM | [2] 26.4 µM | [3] 23.5 µM | [6] 20.9 µM | [7] 26.4 µM | [9] 26.4 µM

O=C1CCc2ccc(OCCCCN3CCN(c4cccc(Cl)c4Cl)CC3)cc2N1
active: [4] 18.7 µM
inactive: [1]
